Experimental findings from PubChem BioAssay (EPA / NIEHS) are described below.

The nature of assay [1]: CCTE_Mundy_HCI_hNP1_CellTiter: CCTE's Cell Titer-Glo 2 Assay in human neuroprogenitor cells for Viability, Mundy Lab (AID 2284241; active = hit-call score of the fitted dose curve at least 0.9, where 1 is the maximum;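 as to AC50: a hit is a drop in ATP luminescence versus DMSO meaning reduced viability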). The procedure, abridged:
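Measures ATP content in human neural progenitors derived from WA09 embryonic cells. Read-out at 26.5 hours after dosing, with DMSO serving as the negative control and baseline.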
Background: ATP-based viability assays read luminescence as a measure of living cells.

Assay [2] in a line: IUF_NPC2c_oligodendrocyte_migration_120hr: Leibniz Research Institute for Environmental Medicine (IUF) 120-hour Neural Progenitor Cell Migration Assay for Oligodendrocyte Migration (NPC2c) (AID 2284297). The procedure, abridged:
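Read-out is the mean distance of O4-positive oligodendrocytes from the sphere core edge at 120 h, normalized to radial glia migration and fitted in the gain direction against DMSO. Spheres of primary human neural progenitors differentiated on laminin under continuous compound exposure.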

Assay [3] can be described thus: IUF_NPC2a_radial_glia_migration_120hr: Leibniz Research Institute for Environmental Medicine (IUF) 120-hour Neural Progenitor Cell Migration Assay for Radial Glia Migration (NPC2a) (AID 2284298). The procedure, abridged:
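Readout: distance in um from sphere core edge to migration-area edge, derived from Hoechst nuclei density with a threshold-defined polynomial boundary. Spheres: hNPC, GW 16-19, 0.3 mm, on PDL/laminin; exposure 5 days; DMSO is baseline.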

A short description of assay [4]: IUF_NPC2a_radial_glia_migration_72hr: Leibniz Research Institute for Environmental Medicine (IUF) 72-hour Neural Progenitor Cell Migration Assay for Radial Glia Migration (NPC2a) (AID 2284299). Put shortly: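 Migration out of plated human neural progenitor spheres is scored at 72 h as the distance in um from the sphere core edge to the edge of the migration area. Values are the mean of four manual measurements per well, normalised to DMSO.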

Assay [5] can be described thus: IUF_NPC2b_neuronal_migration_120hr: Leibniz Research Institute for Environmental Medicine (IUF) 120-hour Neural Progenitor Cell Migration Assay for Neuron Migration (NPC2b) (AID 2284300). The procedure, abridged:
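Read-out is mean distance from sphere edge to each TUBB3-positive neuron at 120 h, expressed relative to radial glia migration distance and to DMSO baseline. Single 0.3 mm human NPC spheres differentiated on laminin under continuous compound exposure.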

Assay [6] is described as follows: IUF_NPC3_neuronal_differentiation_120hr: Leibniz Research Institute for Environmental Medicine (IUF) 120-hour Neuronal Differentiation Assay (NPC3) (AID 2284301). Put shortly: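 Primary human fetal neural progenitor spheres (GW 16-19, 0.3 mm) plated on poly-D-lysine/laminin in N2 medium, exposed from day 0 for 120 h with half-medium refresh at day 3. TUBB3+ cells as percent of Hoechst nuclei in migration area; DMSO baseline.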

A short description of assay [7]: IUF_NPC4_neurite_length_120hr: Leibniz Research Institute for Environmental Medicine (IUF) 120-hour Neuronal Morphology Assay for Neurite Length (NPC4) (AID 2284302). The procedure, abridged:
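Human fetal cortex (GW 16-19) neural progenitor spheres, 0.3 mm, were plated on poly-D-lysine/laminin in N2 differentiation medium and exposed from day 0 for 120 h, half-feeding at day 3. Mean TUBB3+ neurite length (µm) came from skeletonized images, relative to DMSO.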

The nature of assay [8]: IUF_NPC4_neurite_area_120hr: Leibniz Research Institute for Environmental Medicine (IUF) 120-hour Neuronal Morphology Assay for Neurite Area (NPC4) (AID 2284305; active = hit-call score of the fitted dose curve at least 0.9, where 1 is the maximum). Put shortly: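 Human fetal cortex-derived neural progenitor spheres (0.3 mm, GW 16-19) plated on poly-D-lysine/laminin in N2 differentiation medium and exposed from day 0 for 120 h across 7 concentrations plus solvent control. Neurite area is mean pixel area per TUBB3-positive neuron via skeletonization, analysed relative to DMSO.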

Assay [9] is described as follows: IUF_NPC5_oligodendrocyte_differentiation_120hr: Leibniz Research Institute for Environmental Medicine (IUF) 120-hour Oligodendrocyte Differentiation Assay (NPC5) (AID 2284304; active = hit-call score of the fitted dose curve at least 0.9, where 1 is the maximum;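 also: primary human fetal neural progenitor spheres plated to migrate and differentiate; share of O4-positive cells among Hoechst nuclei found by CNN image analysis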). The procedure, abridged:
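Oligodendrocyte differentiation was scored after 120 h as the O4-positive share of Hoechst-stained nuclei across the neurosphere migration area, using a trained convolutional neural network on high-content fluorescence images. Human fetal neural progenitor spheres were dosed from day 0, normalised to DMSO.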

A short description of assay [10]: CCTE_Mundy_HCI_Cortical_Synap_Neur_Matur_NeuronCount: CCTE's Synaptogenesis and Neurite Maturation Assay in rat cortical cells for Neuron Count, Mundy Lab (AID 2284242; active = hit-call score of the fitted dose curve at least 0.9, where 1 is the maximum;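 as to AC50: neuron number from Hoechst nuclei and MAP2 staining by high-content imaging; hits reduce neuron count versus DMSO baseline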). Put shortly:
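Imaging-based neuron count in rat cortical cultures after chemical exposure from DIV 7 to DIV 12, with AraC added at DIV 5. Activity is fitted relative to DMSO.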

SMILES strings stand for the structures. Results filed as inconclusive are left out. Active and inactive are the calls of the source. The calls were made as follows, unless noted: active = hit-call score of the fitted dose curve at least 0.9, where 1 is the maximum; inactive = score below 0.9.

As to `Oc1ccccc1`, the call in assay [1] was inactive.
In the case of `O=C1O[C@H]([C@@H](O)CO)C(O)=C1O`, the compound was classed as inactive in assay [1], in assay [2], in assay [3], in assay [4], in assay [5] and in [6]. For the same compound, the compound was classed as inactive in [7] and in assay [8].
A word on the AC50: it is the concentration giving half of the maximal activity seen. As to `CC(C)(c1cc(Br)c(O)c(Br)c1)c1cc(Br)c(O)c(Br)c1`, the AC50 was 3.61 µM (active) in [2]; 3.14 µM (active) in [3]; 3.76 µM (active) in assay [4]; 5.12 µM (active) in assay [5]; 5.06 µM (active) in [6]; 3.33 µM (active) in assay [7]. Besides, the half-maximal activity concentration (AC50) in assay [9] is 0.628 µM (active); in assay [8], 5.13 µM (active).
Regarding `CN1C(=O)CC[C@H]1c1cccnc1`, the call in [1] and in assay [10] was inactive.
As for `CC/C(=C(/CC)c1ccc(O)cc1)c1ccc(O)cc1`, the AC50 is 29.7 µM (active) in [1] and 14 µM (active) in [10].
